# Screening results deposited in PubChem BioAssay by National Center for Advancing Translational Sciences (NCATS).
# Sampled rows, rich in hits. Any-hit rate of the full collection: about 7.3%.
# HCMV antiviral – inhibitors of human cytomegalovirus; activity change, negative = inhibition, % at 57.5 µM; hit rate 4.5% among 410,000; AID 1259415; HFF cells, HCMV-luciferase reporter, 72 h; active compounds read low; in the data active means activity change below about -60%; inconclusive means no clear call, values can overlap the other calls; inactive means above about -39%
#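 Human foreskin fibroblasts infected with luciferase-reporter HCMV at MOI 1 PFU/cell, compounds at two doses. Luciferase measured 72 h post infection; normalized to buffer-only basal and Salinomycin (10uM) controls.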
# FMDV antiviral – blocks foot and mouth disease virus; FMDV antiviral cell-based qHTS; Potency, µM (top dose mostly 57.9 µM), for inactives: top-dose activity change, negative = inhibition, most hits filed as inhibitors; hit rate 1.2% among 410,000; calls by dose curve; tested in HEK293T cells; further: read-out not given here; potency means the concentration at half of the fitted maximal effect; nearly all actives have a fitted effect of over 45% in size
# Vaccinia mCherry – inhibitors of vaccinia virus infection (mCherry reporter signal). AID 720579. Vaccinia virus mCherry reporter infection, fluorescence. hit rate 0.63% among 310,000. Potency, µM (top dose mostly 36.5 µM), without a hit: at the top dose activity change, negative = inhibition, usual class: inhibitors; calls by dose curve; tested in A549 cells; further: potency means the concentration at half of the fitted maximal effect; nearly all actives have a fitted effect of over 35% in size
# HCV inh – HCV inhibition. Huh7.5.1 HCVcc-Cre infection, luciferase reporter, 44 h. hit rate 3.4% among 340,000. AID 651820. Potency, µM (series often up to 41.8 µM), inactives show at the highest dose activity change, negative = inhibition, most hits filed as inhibitors; active means well fitted inhibition curve with a large enough effect; inconclusive means small, poorly fitted or top-dose-only effect, or another doubt; inactive means no such curve, though single readings can be large or run the other way; further: potency means the concentration at half of the fitted maximal effect
#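 Cells seeded at 1,000/well and cultured 4 h, then compounds added followed by HCVcc-Cre virus (~0.5 moi). After 44 h further culture, luciferase substrate was added, plates held 15 min at room temperature, and luminescence read for 15 sec.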
# VACV Venus inh – vaccinia inhibition (Venus reporter). Vaccinia virus Venus reporter expression, fluorescence. Potency, µM (doses to about 36.5 µM), for inactives: at the top dose activity change, negative = inhibition, actives largely listed as inhibitors. hit rate 0.46% among 330,000; calls by dose curve; tested in A549 cells; further: potency means the concentration at half of the fitted maximal effect; nearly all actives have a fitted effect of over 30% in size
# Numbers without * were called inactive; i = inactive; u = inconclusive; x = not tested or not shown; + = active, no number; ! = not confirmed by another sample; [ ] = remark or other dose. On the % scale 0 is the no-effect control and ±100 the full control effect.
SMILES,HCMV antiviral,FMDV antiviral,Vaccinia mCherry,HCV inh,VACV Venus inh
Nc1ncc(S(=O)(=O)c2ccc([N+](=O)[O-])cc2)s1,2.2,-12.5%,7.08µM*,3.2%,u
COc1ccc(C[C@H]2CN3C(=NC[C@H]3Cc3ccccc3)N2CCNC(=O)c2ccc(C)c(Br)c2)cc1,x,u,u,-13.8%,14.1µM*
COc1ccc(OC)c(C=C2CCc3ccccc3C2=O)c1,-95.9*,37.2%,1.8%,x,-22.3%
Cc1ccc(C)c(CSc2nc(-c3ccccc3F)nc3c2Cc2c(CO)cnc(C)c2O3)c1,-8.4,-20.9%,5.4%,x,7.6%
Cc1cnc(-n2ncc(C(=O)NCCc3cccnc3)c2C)nc1-c1ccc(F)cc1,x,6.0%,i,x,-12.9%
O=C(C[N+]1(CCc2ccccc2)CCOCC1)c1cccc([N+](=O)[O-])c1,x,x,-15.9%,x,-8.8%
O=C(Oc1c(CN2CCOCC2)cc(Cl)c2cccnc12)c1ccc(F)cc1,-96.5*,-21.1%,x,10µM*,x
O=C(Cn1c(=O)n(Cc2ccc(F)cc2)c(=O)c2sc3ccccc3c21)NCc1ccccc1Cl,-8.4,-20.2%,-15.9%,x,-20.1%
CSc1ccc(/C=C/c2nc3ccccc3n2S(=O)(=O)c2ccc(Br)cc2)cc1,u,-54.7%,-13.3%,x,-13.4%
c1cc2c(cc1C1=NNC(=NC3CC3)SC1)OCCO2,-90.0*,u,x,-16.4%,x
O=S(=O)(c1ccc(Oc2ccc(Br)cc2F)nc1)N1CCCCC1,-0.8,u,x,25.1µM*,x
Cc1nn(CCc2n[nH]c(=S)n2-c2cccc(Cl)c2)c(C)c1[N+](=O)[O-],30.7,-15.2%,x,8.2%,x
CCC(=O)N1CCc2cc(Br)cc(S(=O)(=O)N(CC)Cc3ccccc3)c21,6.5,-7.3%,-12.9%,x,-0.6%
CCCNc1nc2c(c(=O)n(C)c(=O)n2C)n1CCCc1ccccc1,-7.8,u,x,u,x
COc1ccc(C(=O)C2CCCN(S(=O)(=O)c3ccc(C(C)=O)cc3)C2)c(C)c1 (stereo unspecified),-35.6,u,x,10µM*,x
CCc1ccc(CCC(=O)Nc2ccc(C(=O)O)cc2)o1,+,-8.4%,x,12.2%,x
O=C(Nc1ccc(N2CCOCC2)cc1)c1cnsn1,-73.4*,28.2µM*,-14.4%,8.7%,-8.2%
Cc1ccc(NC(=O)[C@@H](NC(=O)c2cccc(S(=O)(=O)N3CCOCC3)c2)C(C)C)cc1C,-25.6,61.2%,-10.2%,10µM*,-7.3%
CCn1c2ccc(F)cc2c2nnc(SCCN3CCCCC3)nc21,37.1,-24.8%,-4.0%,14.1µM*,-20.6%
Cc1ccc(S(=O)(=O)NCC(=O)NCc2ccncc2)cc1,21.0,0.0%,x,2.4%,-11.4%
COc1cc(CN2CCCC(n3cc(C(=O)N4CCCCC4)nn3)C2)cc(OC)c1OC (stereo unspecified),x,-8.6%,0.9%,x,-4.3%
Oc1ccc(N2CCN(c3ccnc4cc(Cl)ccc34)CC2)cc1,-65.8*,-12.2%,u,-24.9%,4.9%
O=C(NCc1cccc(Cl)c1)O[C@H]1CC[C@@]23CCCN2C(=O)CCC[C@H]3[C@H]1Cc1ccccc1,-0.4,x,x,x,x
Nc1nc(C2CC2)c(Sc2sc(N)nc2C2CC2)s1,-72.4*,25.1µM*,x,-6.6%,u
Nc1ncnc2c1ncn2C1CCCC1,-1.4,-13.9%,-0.1%,u,-14.0%
SMILES,HCMV antiviral,FMDV antiviral,Vaccinia mCherry,HCV inh,VACV Venus inh
O=C1CCCN1c1ncc(S(=O)(=O)c2ccc([N+](=O)[O-])cc2)s1,-23.2,u,11.2µM*,u,u
CCc1ccc(CN2CCN(Cc3cc(Br)ccc3O)CC2)cc1,u,-11.0%,i,-27.7%,-14.3%
COc1cccc(-c2nc(NC3CCNCC3)c3ccccc3n2)c1,x,-13.6%,x,x,x
O=C(O)c1ccc2c(c1)C(=O)N(c1ccc(C(=O)OCC(=O)c3ccccc3)cc1)C2=O,4.8,30.6%,-7.1%,-0.8%,-5.1%
CCOC(=O)c1cc2c(=O)n3ccccc3nc2n(CCCOC)c1=NC(=O)c1c(-c2ccccc2Cl)noc1C,2.3,-2.6%,2.6%,x,-3.0%
O=C(Cc1cc(=O)[nH][nH]1)N/N=C/c1cccc(Cl)c1Cl,-102.1*!,-10.2%,i,-0.1%,-9.2%
COc1ccc(S(=O)CC(=O)Nc2ccc(Cl)cc2Cl)cc1 (stereo unspecified),-66.5*,-9.8%,-11.9%,-1.7%,0.2%
CCCCCCn1c(/C=C/c2ccccc2)nc2ccccc21,22.6,-9.3%,-8.9%,x,-14.7%
CCc1cnc2ccccc2c1/C=C/c1ccc(N(C)C)cc1,x,x,-4.7%,x,-18.2%
NC(N)=Nc1ccc(/C=C2\C=Cc3ccccc32)cc1,x,x,-17.0%,x,u
CCCn1c2ccc(C)cc2c2nnc(SCCN3CCCCC3)nc21,28.0,-15.7%,u,8.91µM*,u
Cn1c(=O)c2c(SCC(=O)c3ccccc3)nc(C3CC3)nc2n(C)c1=O,x,u,-11.4%,0.7%,-9.3%
COc1ccc(-n2nc3c(N4CCCC(C(=O)NCCc5ccccc5C)C4)nnc(C)c3c2C)cc1 (stereo unspecified),-86.9*,-7.1%,-27.0%,x,-8.1%
CC(=O)c1c(C)[nH]c(C(=O)OCCOc2ccccc2)c1C,u,-81.2%,-10.7%,8.91µM*,-4.8%
Cc1nc(CC(=O)c2c(C)cc(O)cc2O)cs1,-70.6*,x,-3.8%,-5.6%,-12.8%
COc1ccc(NC(=O)CN2C(=O)CSc3ccc(S(=O)(=O)N(C)C)cc32)cc1OC,23.0,-13.1%,-13.0%,x,0.6%
CC(C)c1ccc(S(=O)(=O)NCc2ccc3c(c2)CCN3C(=O)c2ccccc2)cc1,-66.2*,-19.4%,-13.8%,x,-18.4%
COc1ccc(C[C@H]2CN3C(=NC[C@H]3Cc3ccccc3)N2CCNC(=O)CCC2CCCCC2)cc1,u,-21.9%,11.2µM*,-6.6%,u
Cc1ccc(-c2ccc(/C=C3\SC(N4CCOCC4)=NC3=O)o2)cc1,-4.1,-14.3%,u,12.6µM*,u
O=CNc1ccc(/C=C/c2ccnc3ccccc23)cc1,x,x,-7.7%,x,-11.7%
COc1cccc(C(=O)Nc2cccc(-c3nnc(-c4ccco4)o3)c2)c1,u,14.1µM*,u,22.4µM*,u
c1cc[n+](CCC[n+]2ccccc2)cc1,-101.6*,13.8%,i,-8.1%,-15.4%
COc1cc(C)c(CN2CCC3(CCC(CNC(=O)c4ccnn4C)O3)CC2)cc1C (stereo unspecified),x,1.8%,i,x,-14.2%
